# In PubChem BioAssay (NCI):
# Compounds without any hit were thinned out: in the full panel of roughly 83,000, 20% have a hit.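 Treatment: one concentration, 48 hours, 96-well format. Scoring: percent growth, with anything below 10 considered active.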 Values without a mark were called inactive. Active and inactive are the calls of the source.
# Tested on: HL-60(TB) leukemia
# Test: NCI-60 one-dose screen, 48 h (100 = growth as untreated, 0 = no growth, -100 = all killed)
# Conditions: 10 µM unless noted
row,SMILES,growth
1,Cc1ccc(C2=NN(c3ccc(S(=O)(=O)NC(=O)NCc4ccccc4)cc3)C(c3ccc(N(C)C)cc3)C2)c(C)c1 (stereo not given),-1.6% (active)
2,COc1cccc(-c2nc3sccn3c2-c2ccnc(NCCNS(=O)(=O)c3cccc(F)c3)c2)c1,-1.8% (active)
3,O=C(/C=C/c1ccccc1)n1c(-c2ccccc2)nc2ccccc21,101%
4,CCOC(=O)c1c(Nc2nc3ccccc3s2)sc2c1CCC(=O)C2,58.7%
5,CCCCCSB(SCCCCC)c1ccccc1,104%
6,CC1(C)CC(=O)c2c(ccc(C(=O)C[C@@H](N)CO)c2N)O1,35.7%
7,O=C(N/N=C/c1ccc(O)cc1O)c1cccnc1,-17.2% (active)
8,O=C1c2ccccc2-c2nnc(-c3ccc(Br)cc3)cc21,0.71% (active)
9,CN(CCC(=O)c1ccccc1)CCC(=O)c1ccccc1,75.4%
10,COc1ccc(/C=C/C(=O)NCCO)cc1,93.6%
11,C[Si](C)(C)C(c1ccccc1)c1ccccc1,80.5%
12,Cc1cc(=O)c2cc3nc(-c4cccnc4)oc3c(Br)c2o1,84.9%
13,COC(=O)[C@]12CC[C@@H](C)[C@H](C)[C@@H]1C1=CC[C@@H]3[C@@]4(C)C(C=O)=C[C@@](C)(COS(C)(=O)=O)[C@@H]4C(=O)C[C@@]3(C)[C@]1(C)CC2,31.5%
14,COc1cc(-c2cc(/C=C/C(C)=O)[nH]n2)cc(OC)c1OC,66.7%
15,C/C(O)=C(/C=N/C(=S)Nc1ccccc1)C(=O)Nc1ccccc1C,94.7%
